Screening results deposited in PubChem by National Center for Advancing Translational Sciences (NCATS).
In the library only some 4.1% were active in any assay of this set; here they are far more common.
AmpC detergent – AmpC beta-lactamase inhibition with detergent present. Potency, µM (top dose mostly 114 µM), actives largely listed as inhibitors. AmpC hydrolysis of nitrocefin, absorbance 480 nm, 0.01% Triton. P00811. 370,000 tested, 0.041% active; note: nearly all actives have a fitted effect of over 25% in size
Target sequence (P00811 whole entry, looked up): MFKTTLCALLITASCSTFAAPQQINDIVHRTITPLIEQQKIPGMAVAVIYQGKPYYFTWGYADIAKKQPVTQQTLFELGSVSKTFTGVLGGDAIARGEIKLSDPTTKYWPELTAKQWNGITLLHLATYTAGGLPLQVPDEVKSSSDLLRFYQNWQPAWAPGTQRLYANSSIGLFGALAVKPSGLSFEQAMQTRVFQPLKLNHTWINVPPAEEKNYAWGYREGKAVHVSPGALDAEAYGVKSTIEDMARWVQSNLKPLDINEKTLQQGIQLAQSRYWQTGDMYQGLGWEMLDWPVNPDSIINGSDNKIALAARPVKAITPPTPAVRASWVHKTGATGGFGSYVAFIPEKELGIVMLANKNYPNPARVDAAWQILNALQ
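AmpC (5.3 nM in the dispensed reagent) in 20 mM phosphate pH 7.0 with 0.01% (detergent screen) or 0.0001% Triton X-100 was preincubated with compounds for 15 min at room temperature. Nitrocefin was then added from an 800 uM solution, and hydrolysis was followed at 480 nm.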
AmpC no deterg – AmpC beta-lactamase inhibition without detergent. AmpC nitrocefin hydrolysis, absorbance 480 nm, 0.0001% Triton. Potency, µM (series often up to 57.1 µM), hits mostly inhibitors. 330,000 tested, 0.52% active. AID 485341; note: nearly all actives have a fitted effect of over 20% in size
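20 mM phosphate pH 7.0 + 0.01% (detergent screen) or 0.0001% Triton X-100; 5.3 nM AmpC reagent; cpd preinc 15 min RT; nitrocefin (800 uM stock) to start; A480 q20 s × 4 min; Activity was normalised to no-enzyme and no-compound control wells.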
Sm TGR block – inhibitors of Schistosoma mansoni thioredoxin glutathione reductase | Q962Y6 | purified TGR, DTNB reduction, TNB absorbance 405 nm | Potency, µM (series often up to 114 µM), most hits filed as inhibitors | 360,000 tested, 3% active; note: nearly all actives have a fitted effect of over 60% in size
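Kinetic colorimetric format: TGR-catalysed, NADPH-driven DTNB reduction monitored via TNB absorbance. Enzyme dispensed at 20 nM; compound exposure 15 min at room temperature before reaction start.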
FMDV antiviral – antivirals against foot and mouth disease virus. 410,000 tested, 1.2% active. FMDV antiviral cell-based qHTS. Potency, µM (series often up to 57.9 µM), hits mostly inhibitors; calls by dose curve; tested in HEK293T cells; note: read-out not given here; nearly all actives have a fitted effect of over 45% in size
AMA1-RON2 inh – AMA1-RON2 (P. falciparum) interaction inhibition; Potency, µM (series often up to 58.2 µM), actives largely listed as inhibitors; 360,000 tested, 0.2% active; AlphaScreen AMA1-biotinylated RON2 peptide binding; AID 720542; note: nearly all actives have a fitted effect of over 45% in size
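AMA1 (3D7) with his tag at 25 nM final met compounds first, then biotinylated RON2 peptide at 25 nM; detection used donor plus acceptor beads, 10 µg/mL apiece, read by AlphaScreen after 30 min at room temperature.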
Of the large screens only hits and unclear results are named; the others gave an inactive call. Unless noted, calls come from the whole dose curve; as a rule, active = well fitted curve in the direction sought with a large enough effect; inconclusive = small, poorly fitted or top-dose-only effect, or another doubt; inactive = no such curve, though single readings can be large; an effect the other way counts as inactive or inconclusive.

COc1ccc2c(c1)c1c(c(=O)n(-c3ccccc3)c(=O)n1CC(=O)Nc1ccc(C)c(C)c1)n2C	none (no result: AmpC no deterg, AMA1-RON2 inh)
CC1CCCCN1C(=O)c1cc(-c2ccc(Br)cc2)on1 (stereo not given)	none (no result: AmpC no deterg, AMA1-RON2 inh)
CCOC(=O)C1CCN(Cc2cn3c(-c4ccc(OC)cc4)nnc3s2)CC1	Sm TGR block inconclusive, FMDV antiviral inconclusive (no result: AmpC no deterg, AMA1-RON2 inh)
Cc1cc(C)c(C(=O)/C=C/c2ccc(C(C)C)cc2)c(=O)[nH]1	FMDV antiviral 31.6µM
N#Cc1cccc(NC(=O)CNc2cccc(S(=O)(=O)N3CCCCC3)c2)c1	FMDV antiviral 35µM
C=CCn1c(SCC(=O)N2CCN(C(=O)c3ccco3)CC2)nc2sc(CC)cc2c1=O	none
CC1=C(c2ccc(Cl)cc2)S(=O)(=O)N=C1N1CCN(c2cccc(C(F)(F)F)c2)CC1	none (no result: AmpC no deterg, AMA1-RON2 inh)
O=C1c2oc3ccc(Cl)cc3c(=O)c2C(c2ccco2)N1CCN1CCOCC1 (stereo not given)	Sm TGR block 35µM
Cn1c(=O)c(Oc2cc(Cl)cc(Cl)c2)nc2ccccc21	AmpC no deterg 0.398µM
COc1cc(OC)c2c(-c3ccccc3)cc(=O)oc2c1C(CCN1CCN(c2ccccc2)CC1)c1ccc(N(C)C)cc1 (stereo not given)	AMA1-RON2 inh 7.94µM
CC(C)(C)C(=O)/C(=C\c1ccc([N+](=O)[O-])cc1)n1cncn1	Sm TGR block 2.24µM (no result: FMDV antiviral, AMA1-RON2 inh)
Cc1cc(C)c(C(=O)/C=C/C=C/c2ccccc2)c(=O)[nH]1	Sm TGR block inconclusive
CC1CCCN(C(=O)c2cc3ccc4cccnc4c3[nH]2)C1 (stereo not given)	FMDV antiviral 14µM (no result: AmpC no deterg, AMA1-RON2 inh)
CCCCCCn1c(N2CCCC2)nc2c1c(=O)n(C)c(=O)n2C	FMDV antiviral 28µM
CCCCCn1c(CN2CCN(c3cc(Cl)ccc3C)CC2)nc2c1c(=O)[nH]c(=O)n2C	FMDV antiviral 28µM
COc1ccc(C(=O)N(Cc2cc3cccc(C)c3nc2N(C)C)CC2CCCO2)cc1 (stereo not given)	none (no result: AmpC detergent, AmpC no deterg, Sm TGR block, AMA1-RON2 inh)
Cc1sc(NC(=O)c2ccco2)c(C(c2cccnc2)N2CCN(CCO)CC2)c1C (stereo not given)	none
COCCn1c(C)cc(C(=O)COC(=O)c2n[nH]c3ccccc23)c1C	FMDV antiviral 11µM
CS(=O)(=O)c1ccc(C(=O)OCC(=O)Nc2cccc(S(=O)(=O)N3CCCC3)c2)cc1	none
CCCNC(=O)CS(=O)Cc1nc(-c2ccc(OC)cc2)oc1C (stereo not given)	AmpC detergent inconclusive, Sm TGR block 50µM
COc1ccc(CNC(=O)Cn2ncc3c(=O)oc4ccc(C)cc4c32)c(OC)c1	none (no result: AmpC no deterg, AMA1-RON2 inh)
Cc1cc2nc(-c3cccc(Cl)c3)c(Cc3ccccc3)n2c(C)c1Br	none (no result: AmpC detergent, AmpC no deterg, Sm TGR block)
Clc1ccc(-c2nnc3sc(-c4ccc(Br)o4)nn23)cc1	AmpC detergent inconclusive
c1ccc2c(N3CCNCC3)nc(-c3ccoc3)nc2c1	none (no result: AmpC detergent, AmpC no deterg, Sm TGR block, AMA1-RON2 inh)
Cn1nc(-c2ccc(OCC(=O)N3CCN(Cc4ccccc4)CC3)cc2)c2ccccc2c1=O	AmpC detergent inconclusive, FMDV antiviral 16µM
CCOc1ccc(S(=O)(=O)NCC(c2ccco2)S(=O)(=O)c2ccc(F)cc2)cc1 (stereo not given)	Sm TGR block 0.32µM (no result: AmpC no deterg, AMA1-RON2 inh)
Cc1ccc(CNC(=O)c2cn(C)c(=O)c3c2c2ccccc2n3C)o1	Sm TGR block 22µM
Cc1ccc(NC(=O)C2CCN(c3ncnc4sc(C)c(C)c34)CC2)cc1S(=O)(=O)N(C)C	AmpC detergent inconclusive, AmpC no deterg 28.2µM, FMDV antiviral inconclusive
O=C(NCCc1ccccc1)c1nccc2ccccc12	none
O=C(O)CCn1cc(C=C2C(=O)NC(=S)NC2=O)c(-c2cccc(Cl)c2)n1	AmpC no deterg inconclusive, Sm TGR block 32µM
N#CCCn1cc(C(=O)Nc2ccc(C(=O)O)cc2)c(-c2cccc(Br)c2)n1	AmpC detergent inconclusive, Sm TGR block 100µM
O=C(CCS(=O)(=O)c1cc(Br)cc2c1N(C(=O)C1CC1)CC2)NCc1ccccc1Cl	none (no result: AmpC no deterg, AMA1-RON2 inh)
CCC12CN3CC(CC)(CN(C1)C3c1c[nH]c3ccccc13)C2=O (stereo not given)	none (no result: AmpC no deterg, AMA1-RON2 inh)
COc1ccc(N2CCN(c3oc(COc4ccccc4)nc3C#N)CC2)cc1	AMA1-RON2 inh inconclusive
O=C1c2ccccc2NC(c2ccco2)N1O (stereo not given)	Sm TGR block 50µM
O=C(Nc1nc2ccc(F)cc2s1)C1=COCCO1	FMDV antiviral inconclusive
Cc1c(C)c2cc3c(c(C)c2oc1=O)OCN(CCc1ccccc1)C3	Sm TGR block inconclusive (no result: AmpC no deterg, AMA1-RON2 inh)
O=C(O)c1ccc(N/N=C/c2ccc(C(F)(F)F)cc2)cc1	FMDV antiviral inconclusive
